Hits are enriched below; roughly 4.7% of the tested compounds scored in any of these assays.
TRHR ag: TRH receptor (human) agonism | TRHR cells, calcium flux fluo-8, FDSS agonist mode | activation, % at 2 µM | 0.18% of 360,000 active | AID 493084; further: 0% is about no effect
Target sequence (P34981 whole entry, looked up): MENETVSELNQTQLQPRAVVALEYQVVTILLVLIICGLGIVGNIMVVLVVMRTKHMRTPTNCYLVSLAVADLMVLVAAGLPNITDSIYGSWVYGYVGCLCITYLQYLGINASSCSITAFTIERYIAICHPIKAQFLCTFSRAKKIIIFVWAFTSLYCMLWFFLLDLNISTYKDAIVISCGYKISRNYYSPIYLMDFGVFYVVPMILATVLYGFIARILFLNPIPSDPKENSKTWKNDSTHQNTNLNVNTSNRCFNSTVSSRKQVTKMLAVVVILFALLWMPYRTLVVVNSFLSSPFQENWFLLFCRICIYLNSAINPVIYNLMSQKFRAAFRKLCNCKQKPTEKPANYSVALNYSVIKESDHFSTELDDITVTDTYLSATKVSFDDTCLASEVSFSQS
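TRHR-expressing cells loaded with fluo-8 calcium dye; 23 nL library compound pin-transferred, kinetic FDSS fluorescence (Ex 480/Em 530) recorded about 180 s for agonist-induced calcium release, before a 10 nM TRH EC20 addition for potentiator mode.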
D1 potentiator: human D1 dopamine receptor positive modulation. HEK293 TREx D1 cells, calcium flux, dopamine EC20 potentiation. potentiation, % at 10 µM. P21728. 0.036% of 360,000 active; in the data active means potentiation above about 30%; further: 0% is about no effect
TRHR enhancer: allosteric enhancers of human TRH receptor. TRHR cells, fluo-8 calcium fluorescence, EC20 TRH enhancement. P34981. AID 493056. enhancement, % at 2 µM. 0.66% of 360,000 active; in the data active means enhancement above about 30%; further: 0% is about no effect
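TRHR-expressing cells loaded with fluo-8 calcium dye were read kinetically (ex 480/em 530) during compound addition, then stimulated with an EC20 of TRH (10 nM final). Enhancement of the Gq-mediated intracellular calcium response was scored.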
D1 ag: human D1 receptor agonism; HEK293 T-REx D1 cells, calcium flux, agonist mode; activation, % at 2 µM; P21728; 1% of 360,000 active; further: 0% is about no effect
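Agonism was scored from calcium flux recorded over 180 s (1 read/s) after pintool compound addition, following a 10-cycle baseline. Cells were inducible force-coupled HEK293 TREx D1, plated overnight at 30 C and loaded with no-wash calcium dye.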
D1 antag: blocks dopamine activation of the human D1 receptor; P21728; HEK293 TREx D1 cells, calcium flux, dopamine EC80; hits give low values; activity change, negative = inhibition, % at 10 µM; 3.2% of 360,000 active; in the data active means activity change below about -30%; further: on the % scale 0 is the no-effect control and ±100 the full control effect
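HEK293 T-REx cells expressing inducible, force-coupled D1 receptor; no-wash Ca dye, 30–90 min RT. Cmpd → 180 s read at 1 Hz → EC80 DA → 180 s read.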
Active calls of the source: *. Unless noted, no stated cut-off is given here; in the data, active means activation above about 30%; inactive means the rest.

For COc1cccc(Cn2nnc(C(=O)NCc3ccc(F)cc3)c2N)c1 the results were TRHR ag 0, D1 potentiator -6, TRHR enhancer 4, D1 ag 1 and D1 antag -50*.
COc1cccc(-c2ccc(NC(=O)C3CCCN(Cc4cnn(C)c4)C3)cc2)c1 (stereo not drawn) was read as TRHR ag 6, D1 potentiator -6, TRHR enhancer 28, D1 ag 32* and D1 antag 1.
Screening COc1ccc(CCCc2nnc(SCC(=O)Nc3ccc(C)cc3)o2)cc1 returned TRHR ag 0, D1 potentiator -3, TRHR enhancer -6, D1 ag 7 and D1 antag -2.
For Cc1ccc(CNS(=O)(=O)NCc2ccccc2)cc1 the results were TRHR ag -1, D1 potentiator -2, TRHR enhancer 38*, D1 ag 2 and D1 antag -25.
Screening O=C(CS(=O)(=O)c1c[nH]c2ccccc12)N1CCCc2ccccc21 returned TRHR ag 0, D1 potentiator -3, TRHR enhancer 0, D1 ag -2 and D1 antag -50*.
Screening CN(C)CCCN1c2ccccc2CCc2ccccc21 returned TRHR ag 1, D1 potentiator -5, TRHR enhancer -3, D1 ag 17 and D1 antag -41*.
`COC(=O)C1=C(C)N(C(C)C)C(=O)C1(NC(=O)c1ccc(C(C)(C)C)cc1)C(F)(F)F` (stereo not drawn) gave TRHR ag -1, D1 potentiator -2, TRHR enhancer -6, D1 ag 2 and D1 antag 0.
For COc1ccc(OC)c(/C=C/C(=O)N(C)CC(=O)Nc2ccc(C)cc2)c1 the results were TRHR ag 0, D1 potentiator -1, TRHR enhancer 9, D1 ag 2 and D1 antag 8.
Screening CCN1/C(=C/c2ccc3cc(C)ccc3[n+]2CC)Sc2ccccc21 returned TRHR ag 50*, D1 potentiator -8, TRHR enhancer 25, D1 ag 15 and D1 antag -9.
For Cc1sc2ncn(CC(=O)NCC3COc4ccccc4O3)c(=O)c2c1S(=O)(=O)N1CCOCC1 (stereo not drawn) the results were TRHR ag 0, D1 potentiator -5, TRHR enhancer 2, D1 ag 3 and D1 antag 0.
For O=c1c(Oc2ccccc2Br)c(C(F)(F)F)oc2c(CN3CCCC3)c(O)ccc12 the results were TRHR ag 1, D1 potentiator 8, TRHR enhancer 32*, D1 ag 0 and D1 antag 15.
`Cc1ccc(S(=O)(=O)N2CCC(C(=O)Nc3ccc4c(c3)OCO4)CC2)cc1` gave TRHR ag 0, D1 potentiator -9, TRHR enhancer 3, D1 ag 2 and D1 antag -47*.
Screening CC1CCCCN1C(=O)Cn1c(SCC(=O)N(C)c2ccccc2)nc2ccccc21 (stereo not drawn) returned TRHR ag 0, D1 potentiator 1, TRHR enhancer 0, D1 ag -2 and D1 antag -18.
Screening CCOC(=O)c1c[nH]n(-c2ccccc2)c1=O returned TRHR ag 0, D1 potentiator -5, TRHR enhancer 0, D1 ag 1 and D1 antag -15.
`O=c1cc(CO)[nH]cc1OCc1ccccc1` gave TRHR ag 0, D1 potentiator -7, TRHR enhancer -7, D1 ag 2 and D1 antag -2.
`CCOC(=O)c1ccc(NC(=S)N(CCCN2CCCC2)Cc2ccco2)cc1` gave TRHR ag 0, D1 potentiator -7, TRHR enhancer 3, D1 ag 9 and D1 antag -14.
For COc1ccc(N(CC(=O)NCCOc2ccccc2)S(=O)(=O)c2ccc(C)cc2)cc1 the results were TRHR ag 0, D1 potentiator -7, TRHR enhancer -6, D1 ag 2 and D1 antag 4.
For O=S(=O)(Cc1ccc(Cl)cc1)N1CCCC1 the results were TRHR ag 0, D1 potentiator 2, TRHR enhancer -2, D1 ag 2 and D1 antag -74*.
CCOC(=O)c1noc2nc(C)n(CC(=O)NC(C)CC)c(=O)c12 (stereo not drawn) was read as TRHR ag 0, D1 potentiator 1, TRHR enhancer 34*, D1 ag 1 and D1 antag -4.
`Cc1cccc(-c2nc(CN3CCCC(C(=O)NC4CCCCCC4)C3)c(C)o2)c1` (stereo not drawn) gave TRHR ag 1, D1 potentiator -4, TRHR enhancer 2, D1 ag 27 and D1 antag -15.
For COCCCNC(=O)C1CCN(c2nc3ccc(Cl)cc3[nH]2)CC1 the results were TRHR ag 0, D1 potentiator -3, TRHR enhancer 7, D1 ag 0 and D1 antag -8.
Cc1ccc(NC(=O)c2ccc(CNS(=O)(=O)c3ccc4c(c3)C(C)(C)C(=O)N4C)cc2)cc1F was read as TRHR ag 1, D1 potentiator -7, TRHR enhancer 28, D1 ag 7 and D1 antag -5.
For CN1CCN(C(=O)C2=C[C@@H](c3csc4ccccc34)C[C@@H](OCc3ccc(CO)cc3)O2)CC1 the results were TRHR ag 2, D1 potentiator -2, TRHR enhancer -6, D1 ag 41* and D1 antag -5.
Cc1ccc(-c2csc3nc[nH]c(=S)c23)cc1 was read as TRHR ag -1, D1 potentiator -1, TRHR enhancer 0, D1 ag 2 and D1 antag -8.
Screening Cc1ccccc1OCc1nnc(SCC(=O)O)n1-c1ccccc1 returned TRHR ag 0, D1 potentiator -2, TRHR enhancer 0, D1 ag 3 and D1 antag 3.
Screening CCn1c(SCC(=O)N/N=C/C=C\c2ccccc2[N+](=O)[O-])nnc1-c1ccccc1 returned TRHR ag -1, D1 potentiator -1, TRHR enhancer -6, D1 ag -1 and D1 antag -57*.
For O=C(NCc1ccc2c(c1)OCO2)C(=O)NCC1CCCO1 (stereo not drawn) the results were TRHR ag 0, D1 potentiator 1, TRHR enhancer 0, D1 ag 1 and D1 antag -9.
For Cc1ccc2nc(NC(=O)C3CC(=O)N(Cc4ccco4)C3)sc2c1 (stereo not drawn) the results were TRHR ag 1, D1 potentiator -3, TRHR enhancer 36*, D1 ag 13 and D1 antag 2.
CC1CCc2onc(C(=O)N3CCN(c4ccc(F)cc4)CC3)c2C1 (stereo not drawn) was read as TRHR ag -1, D1 potentiator 0, TRHR enhancer 12, D1 ag 7 and D1 antag -14.
CC(Oc1ccc2ccc(=O)oc2c1)C(=O)NC(Cc1c[nH]c2ccc(O)cc12)C(=O)O (stereo not drawn) was read as TRHR ag 1, D1 potentiator -8, TRHR enhancer -21, D1 ag 0 and D1 antag -87*.
